# From PubChem BioAssay (NCI)
# This is part of a sample that, as a whole, favours compounds with a hit. Of some 83,000 tested, about 20% had one in any assay.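 In brief: 96-well plates, 48 h treatment, single concentration, percent growth endpoint.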 Active and inactive are the calls of the source. How the source made its calls: active means growth percent below 10; inactive means the rest.
# Tested on: T-47D breast
# Assay: NCI-60 one-dose screen, 48 h (100 = growth as untreated, 0 = no growth, -100 = all killed)
# Conditions: 10 µM unless noted
row,Compound,growth
1,CC1CCC(n2cnc3c(Cl)ncnc32)O1 (stereo not drawn),91.1% (inactive)
2,N#Cc1cc2[nH]c3ccc(OC(F)(F)F)cc3c2oc1=O,61.2% (inactive)
3,COc1ccc(-c2cnc(-c3ccc(Cl)cc3)[nH]2)cc1OC,84.7% (inactive)
4,COc1ccc2c(CCCCC(c3ccccc3)c3ccccc3)c3[n+](cc2c1OC)CCc1cc2c(cc1-3)OCO2,-49.3% (active)

# Tested on: BT-549 breast
# Assay: as above
# Conditions: 10 µM unless noted
row,Compound,growth
1,COC(=O)[C@@H](NC(=O)[C@@H](OC)[C@@H]1Cc2cc3cc(OC4CC(OC5CC(O)C(O)C(C)O5)C(O)C(C)O4)c(C)c(O)c3c(O)c2C(=O)[C@H]1OC1CC(OC2CC(OC3CC(C)(O)C(O)C(C)O3)C(O)C(C)O2)C(O)C(C)O1)C(C)C (stereo partly drawn),-20.7% (active)
2,Nc1c2c(c(O)c3c1=C(CO)C=N3)=NCCS2=O (stereo not drawn),-74.4% (active)
3,C=CC[n+]1c(/C=C2\Sc3ccccc3N2C)sc(-c2ccccc2)c1-c1ccccc1,11.9% (inactive)
4,CC1(C=O)NC(=O)NC1=O (stereo not drawn),91.4% (inactive)
5,COc1cc2c3c(c1)nc(C)n3CCC2,94.2% (inactive)
6,COc1cc2c(Oc3ccc4[nH]c(C)cc4c3F)ncnc2cc1OCCCN1CCCC1,85.5% (inactive)
7,CCc1nc2cc(/C=C/C(=O)NO)c(F)cc2c(=O)n1CCc1ccccc1,15.7% (inactive)
8,CCc1cc2c(c3ccc(C(=O)CBr)cc13)CCCC2,80.3% (inactive)
9,COc1cc(F)c(F)c(Nc2ccc(I)cc2F)c1NS(=O)(=O)C1(C[C@H](O)CO)CC1,62.1% (inactive)
10,C=CC(=O)Nc1cc2c(Nc3ccc(F)c(Cl)c3)ncnc2cc1C#CC(C)(C)N1CCN(C)CC1,-94% (active)
11,CN1CC[C@H](c2c(O)cc(O)c3c(=O)cc(-c4ccccc4Cl)oc23)[C@H](O)C1,-8.28% (active)
12,COc1cc2ncnc(Nc3ccc(F)c(Cl)c3)c2cc1NC(=O)/C=C/CN1CCCCC1,-32.4% (active)
13,O=C(c1ccccc1)C(c1ccccc1)N1CCOCC1 (stereo not drawn),110% (inactive)
14,COc1ccc(CCCc2c3[n+](cc4c(OC)c(OC)ccc24)CCc2cc4c(cc2-3)OCO4)cc1,41.8% (inactive)
15,CCn1c(-c2nonc2N)nc2c(C#CC(C)(C)O)ncc(OC[C@H]3CCCNC3)c21,49.6% (inactive)
16,COc1ccc(C2CC(=O)c3c(O)c(OC)c(OC)c(OC)c3O2)cc1O (stereo not drawn),64.6% (inactive)
17,NC1(c2ccc(-c3nc4ccn5c(=O)[nH]nc5c4cc3-c3ccccc3)cc2)CCC1,17% (inactive)
18,CCc1nc(C(N)=O)c(Nc2ccc(N3CCC(N4CCN(C)CC4)CC3)c(OC)c2)nc1NC1CCOCC1,19.9% (inactive)
19,CC(C)(C)c1ccc(Cn2cc(CSc3nc4ccccc4s3)nn2)cc1,87.7% (inactive)
20,COCC(=O)NC/C=C/c1ccc2ncnc(Nc3ccc(Oc4ccc(C)nc4)c(C)c3)c2c1,62% (inactive)

row,Compound,growth
1,COc1ccc(-n2c(=O)c3ccccc3n(Cc3ccc(C(=O)NO)cc3)c2=O)cc1,36.2% (inactive)
2,CC(=O)C(C(C)=O)C(c1ccccc1)C(C(C)=O)C(C)=O,105% (inactive)
3,Cc1cc2c(F)c(Oc3ncnn4cc(OC[C@@H](C)OC(=O)[C@H](C)N)c(C)c34)ccc2[nH]1,80.8% (inactive)
4,O=C(Cn1cncn1)Nc1ccc(-c2nc3ccccc3s2)cc1,91.5% (inactive)
5,COc1ccc(-c2cc3c(C)nc(N)nc3n(C3CCC(OCCO)CC3)c2=O)cn1 (stereo not drawn),-18.1% (active)
6,COc1cc(OC)c(/C=C/S(=O)(=O)Cc2ccc(OC)c(NCC(=O)O)c2)c(OC)c1,6.04% (active)
7,C=CC(=O)N(C)[C@H]1C[C@H]2OC(C)(C1OC)n1c3ccccc3c3c4c(c5c6ccccc6n2c5c31)C(=O)NC4 (stereo partly drawn),-70.4% (active)
8,O=C1C=CC2(NN=C(c3ccccc3)N2c2cccc(Cl)c2)c2cccc(O)c21 (stereo not drawn),61.7% (inactive)
9,COC(=O)[C@@H](OC)[C@@H]1Cc2cc3cc(OC4CC(OC5CC(O)C(O)C(C)O5)C(O)C(C)O4)c(C)c(O)c3c(O)c2C(=O)[C@H]1OC1CC(OC2CC(OC3CC(C)(O)C(O)C(C)O3)C(O)C(C)O2)C(O)C(C)O1 (stereo partly drawn),-32.9% (active)
10,O=C(O)c1ccc(Nc2ncc3c(n2)-c2ccc(Cl)cc2C(c2c(F)cccc2F)=NC3)cc1,57.1% (inactive)
11,CC(C)Nc1cc(-c2c[nH]c(C(=O)N[C@H](CO)c3cccc(Cl)c3)c2)c(Cl)cn1,57.3% (inactive)
12,CCN(CC)CCNC(=O)c1c(C)[nH]c(/C=C2\C(=O)Nc3ccc(F)cc32)c1C,20.2% (inactive)
13,COc1cccc2cc(-c3nc(C4CCC(C(=O)O)CC4)n4ncnc(N)c34)[nH]c12 (stereo not drawn),-11.5% (active)
14,O=C(c1ccc(/C=C/c2n[nH]c3ccccc23)cc1)N1CCNCC1,22.6% (inactive)
15,COc1cc(-c2nc(C(=O)NCC(=O)O)nn2-c2ccc(Cl)cc2)cc(OC)c1OC,106% (inactive)
16,CC1CCC(n2cnc3c(Cl)ncnc32)O1 (stereo not drawn),89.6% (inactive)
17,N#Cc1cc2[nH]c3ccc(OC(F)(F)F)cc3c2oc1=O,76.5% (inactive)
18,COc1ccc(-c2cnc(-c3ccc(Cl)cc3)[nH]2)cc1OC,132% (inactive)
19,COc1ccc2c(CCCCC(c3ccccc3)c3ccccc3)c3[n+](cc2c1OC)CCc1cc2c(cc1-3)OCO2,-74.2% (active)
